Measurements from article PMC4552634, “A New Set of Chemical Starting Points with Plasmodium falciparum Transmission-Blocking Potential for Antimalarial Drug Discovery” (PLoS ONE, 2015).
The whole screen tested about 13,000 compounds, of which about 3,200 (25%) showed an effect of 50% or more. The list shows a part of the results.

tested on: P. falciparum stage V gametocytes; parameters: BacTiter-Glo ATP luminescence viability of purified stage V gametocytes in 384-well plates, per cent inhibition versus DMSO; settings: 48 h, 5 µM; inhibitor

SMILES | % Inhibition [%]
CCOC(=O)c1cc2c(CCN3C(=O)c4ccccc4C3=O)cn(C)c2cc1-c1ccncc1 [TCMDC-138099] | 108.6
COc1cc(C(=O)NC2CCN(Cc3ccccc3)CC2)ccc1-c1nc2cc(Cl)c(Cl)cc2[nH]1 [TCMDC-140078] | -56.44
CN(C)CCC(O)(c1ccc(Br)cc1)c1cccnc1 (stereo not drawn) [TCMDC-131412] | -6.865
O=C(Cn1cc(C(F)(F)F)cc(Cl)c1=O)N1CCN(S(=O)(=O)c2ccc(Cl)cc2)CC1 [TCMDC-123617] | 70.99
CN(C)c1ccc(CN2CCC(CNC(=O)c3cc(-c4cccc(F)c4)cs3)C2)cc1 (stereo not drawn) [TCMDC-134454] | 71.45
CC(C)C[C@H](Nc1ccnc(NCC2CCCCC2)n1)C(=O)Nc1ccccc1 [TCMDC-134714] | -42.51
O=C(Nc1cccc(-c2ccc(-c3nc4ccc(F)cc4[nH]3)cc2)c1)c1cccnc1 [TCMDC-136923] | 8.252
CNC(=O)COC(=O)c1c2c(nc3ccccc13)C(=Cc1ccc3c(c1)OCO3)CCC2 [TCMDC-123900] | 4.246
CN(C)CCc1coc2ccc(C(=O)Nc3ccc(-c4ccc(O)cc4)cc3)cc12 [TCMDC-132005] | -54.25
CS(=O)(=O)c1ccc(CCNCc2ccc(-c3ccc(CN(C(=O)C4CC(=O)c5ccccc54)C4CCN(Cc5ccccc5)CC4)cc3)nc2)cc1 (stereo not drawn) [TCMDC-141605] | 41.88
O=C(NC1CCCCN(Cc2ccccc2O)C1)c1ccc(Cl)c(Cl)c1 (stereo not drawn) [TCMDC-141736] | -19.06
O=C(NC1CCC(CN2CCC(c3c[nH]c4ccccc34)CC2)CC1)c1cc(-c2ccc(F)cc2F)ccc1O (stereo not drawn) [TCMDC-139894] | -31.8
CCOc1cc(C(=O)NC2CC(C)(C)NC(C)(C)C2)ccc1-c1nc2ccc(Cl)cc2[nH]1 [TCMDC-140404] | 39.53
N#Cc1ccc(N(CC(=O)NCCc2ccc(F)cc2)CC2CC2)c2ccccc12 [TCMDC-135573] | -38.52
Cc1ccc(Nc2ccnc(Nc3ccc(C)c(F)c3)n2)cc1O [TCMDC-138498] | 0.05121
O=c1[nH]ccc2nc(N[C@@H]3CCNC3)nc(Nc3ccc4c(c3)S(=O)(=O)CC4)c12 [TCMDC-135044] | 71.11
Cl.OCCNc1nc(Nc2ccc(F)cc2)nc2ccccc12 [TCMDC-123640] | -1.104
Oc1ccc2[nH]cc(C3CCN(CCCNCc4ccc(-c5ccccc5)cc4)CC3)c2c1 [TCMDC-139047] | 101.4
CS(=O)(=O)c1cccc(-c2cnc3[nH]cc(-c4cccc(CCN)c4)c3c2)c1 [TCMDC-136307] | 108.4
O=C(CC1NC(=O)c2ccccc21)Nc1ccc(-c2ccc(-c3nc4ccc(C(F)(F)F)cc4[nH]3)cc2)cc1 (stereo not drawn) [TCMDC-137095] | 71.74
Fc1cccc(COc2ccc(Nc3ncnc4sc(C#CC5CCCCN5)cc34)cc2Cl)c1 (stereo not drawn) [TCMDC-138878] | 40.6

SMILES | % Inhibition [%]
CC=CC(=O)N1CCN(c2nccc(-c3ccc(C(C)(C)C)cc3)n2)CC1 [TCMDC-124777] | 7.647
COc1ccc(C2C(C(=O)Nc3cc(OC)c(OC)c(OC)c3)c3cc(OC)c(OC)cc3C(=O)N2C)cc1 (stereo not drawn) [TCMDC-125141] | 92.28
CCOC(=O)c1[nH]c(-c2ccccc2)nc1NC(=S)NC1CCCCC1 [TCMDC-131430] | 5.591
COc1ccc2ncc(F)c([C@@H](O)CN3CCC(NCc4cc5c(cn4)OCS5)CC3)c2c1 [TCMDC-135862] | 14.45
CCCCCCN1CCN(Cc2cccc(NC(=O)c3ccc(Cl)c(Cl)c3)c2)CC1 [TCMDC-134617] | -46.23
CCN(CCCN1CCCCC1)c1cc(C)nc(Nc2cc(F)cc(F)c2)n1 [TCMDC-132450] | 49.02
CS(=O)(=O)NCCCNCc1cccc(-c2cccc(-c3nc4ccc(F)cc4[nH]3)c2)c1 [TCMDC-133075] | -24.93
c1ccc(COc2ccc(Nc3ncnc4cnc(-c5ccc(CN6CCCCC6)o5)cc34)cc2)cc1 [TCMDC-137775] | -26.66
O=c1cc(NCCCNC2CCCc3c2ccc2ccccc32)[nH]c2ccccc12 (stereo not drawn) [TCMDC-139366] | 0.6782
Cc1cc(F)ccc1-c1nc(NCC(O)CNCCc2ccccc2)nc2c1ccc(=O)n2-c1c(F)cccc1F (stereo not drawn) [TCMDC-141784] | 98.89
CN1CCC(COc2ccc(CN3CCC(NC(=O)c4cccc(Cl)c4)CC3)cc2)CC1 [TCMDC-132796] | 95.19
COc1cc(C)nc2ccc(NC(=O)Nc3ccc([N+](=O)[O-])cc3C)cc12 [TCMDC-139395] | -13.54
CCN(CC)CCCNc1c2ccccc2nc2ccccc12.Cl [TCMDC-125517] | 76.48
COc1ccc(CCNC(=O)c2ccccc2O)cc1-c1ccc(C(C)(C)C)cc1 [TCMDC-136182] | 40.5
CC(=O)Nc1ccc(CN2CCC(NC(=O)c3cc(-c4ccc(N(C)C)cc4)cs3)C2)cc1 (stereo not drawn) [TCMDC-134477] | 92.99
C=CC12CCN(CC1)C(C(O)c1ccnc3ccc(OC)cc13)C2 (stereo not drawn) [TCMDC-124047] | -22.19
CN1CCN(CCCN(Cc2ccc(-c3cccc(CNCc4ccc5c(c4)OCO5)c3)cc2)C(=O)Nc2ccccc2)CC1 [TCMDC-140606] | 65.32
CC(=O)c1cccc2[nH]c(C(=O)NC3CCC(CCN4CCc5ccc(C#N)cc5C4)CC3)cc12 (stereo not drawn) [TCMDC-139218] | 4.712
Cc1noc(-c2ccc(N3CCC(C(=O)N4CCN(C(C)C)CC4)CC3)cc2)n1 [TCMDC-136012] | 8.914
CCCCNC(=O)C1CCCN(C(=O)c2ccc(O)c(-c3ccc(Cl)c(Cl)c3)c2)C1 (stereo not drawn) [TCMDC-140887] | -1.062
Cc1nc(-c2cccc(NCc3ccccc3)c2)[nH]c1C [TCMDC-133419] | -26.98

SMILES | % Inhibition [%]
COc1ccccc1N1CCN(CCCCNC(=O)c2ccc(NC(=O)c3cc4ccccc4o3)cc2)CC1 [TCMDC-138115] | -10.75
COc1c(C2CCN(CCCCNC(=O)c3ccc(NC(=O)c4ccc(C#N)cc4)cc3)CC2)ccc2c1CCCC2 [TCMDC-138664] | 116.8
CCCn1c(SCC(=O)Nc2cc(C(F)(F)F)ccc2Cl)n[nH]c1=O [TCMDC-123566] | -8.395
CN1CCC(C(=O)Nc2ccc(-c3ccc(-c4nc5ccccc5[nH]4)cc3)cc2)CC1 [TCMDC-132187] | 59.64
CNC(=O)C(NC(=O)c1ccccc1C(=O)OC)c1ccccc1 (stereo not drawn) [TCMDC-137226] | 6.158
O=C(N[C@H]1CCN(CCc2ccc(O[C@H]3CCNC3)c(Cl)c2)C1)c1ccc(Cl)c(Cl)c1 [TCMDC-141068] | 47.4
COC(=O)Cn1c(C2CCN(CC3CCC(NC(=O)/C=C/c4ccc(Cl)c(Cl)c4)CC3)CC2)nc2ccccc21 (stereo not drawn) [TCMDC-140297] | -20.25
CC(=O)c1sc(Cc2nc3ccccc3s2)nc1C [TCMDC-125337] | 10.02
COc1ccc(Cn2c(N3CCN(S(=O)(=O)c4ccc(OC)cc4)CC3)nc3c2c(=O)n(CC2CC2)c(=O)n3CC2CC2)cc1 [TCMDC-138935] | -17.86
FC(F)(F)c1ccc2[nH]c(-c3ccc(-c4ccc(CNCCN5CCNCC5)cc4)s3)nc2c1 [TCMDC-132862] | 105.5
COc1cc(Cc2cnc(N)nc2N)cc(OCCNC(=O)OCc2ccccc2)c1OC [TCMDC-138056] | -17.39
COc1ccc2ncc(F)c(CCN3CCC(NCc4cc(OC)c5c(c4)OCCO5)CC3)c2n1 [TCMDC-135509] | 17.67
O=c1cc(NCCCNCc2cc3c(Cl)cc(Cl)cc3[nH]2)[nH]c2ccccc12 [TCMDC-139789] | 2.174
Cc1cc(N2CCN(CC3CCN(C)CC3)CC2)nc(Nc2ccc(Cl)cc2)n1 [TCMDC-137012] | 55.47
Cc1c(Cn2nc(Cl)c(N3CCNCC3)cc2=O)cccc1NC(=O)Nc1ccc(-c2ccccc2)cc1 [TCMDC-141699] | 65.88
Cc1cc(N[C@@H](CC(C)C)C(=O)NCCOc2ccccc2)nc(Nc2ccccc2)n1 [TCMDC-134741] | -17.47
Cc1noc(C)c1-c1cccc(CNCc2ccc(-c3ccc(-c4nc5cc(C(F)(F)F)ccc5[nH]4)cc3)cc2)c1.O=C(O)C(F)(F)F [TCMDC-133058] | 15.98
Clc1ccc(OCc2ccccc2)c(-c2nc(-c3nc4ncc(Br)cc4[nH]3)cs2)c1 [TCMDC-136729] | -65.34
COc1ccc(-c2cccc(NC(=O)c3cccc(Cl)c3)c2)cc1CN(C)CCN(C)C [TCMDC-132616] | 105.4
COc1ccc2nccc([C@@H](O)CN3CCC(NC(=O)/C(=C/c4ccccc4)c4ccc(-c5ccccc5)cc4)CC3)c2c1 [TCMDC-141115] | 0.831
COC(=O)c1ccc(CC(C)NCC(O)c2cccc(C(F)(F)F)c2)c(Cl)c1 (stereo not drawn) [TCMDC-131468] | 4.686
